# Test results: paper PMC7862700, “An all-to-all approach to the identification of sequence-specific readers for epigenetic DNA modifications on cytosine”
# Experiments:
# Assay in all cases: DAPPL (digital affinity profiling via proximity ligation, sequencing); 10 mM Tris-HCl pH 7.5, 50 mM NaCl, 1 mM DTT, 4% glycerol, room temperature, 30 min; GST-TFs on glutathione beads, 16-mer random dsDNA library, 0.1% formaldehyde crosslink after washing; high values mean tight binding
# [1] = biological target: T1, FLI1 (Homo sapiens, UniProt Q01543 1-452); settings: protein: recombinant; tags: N-terminal GST; dsDNA, one strand shown
# T1 sequence: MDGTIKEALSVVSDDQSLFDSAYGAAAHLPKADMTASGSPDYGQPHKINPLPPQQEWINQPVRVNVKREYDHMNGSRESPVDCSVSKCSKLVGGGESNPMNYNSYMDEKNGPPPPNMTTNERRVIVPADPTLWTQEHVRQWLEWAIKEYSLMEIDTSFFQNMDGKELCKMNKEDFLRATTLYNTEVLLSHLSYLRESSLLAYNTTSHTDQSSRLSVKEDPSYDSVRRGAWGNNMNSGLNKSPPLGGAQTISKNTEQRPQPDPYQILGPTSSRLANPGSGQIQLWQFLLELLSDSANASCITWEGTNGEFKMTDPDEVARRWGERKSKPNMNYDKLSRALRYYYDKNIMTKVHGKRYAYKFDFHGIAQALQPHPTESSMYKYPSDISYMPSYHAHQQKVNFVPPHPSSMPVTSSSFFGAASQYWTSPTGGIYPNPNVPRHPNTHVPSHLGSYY
# In short: (§1)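 Beads coated with glutathione captured GST-fused human transcription factors that had been expressed in yeast, and the factors were then given DNA barcodes and pooled with a tag-only sample. The pools were incubated with 200 nmole of a random double-stranded 16-mer DNA library in Tris/NaCl/DTT/glycerol buffer for 30 min at room temperature, washed, crosslinked with 0.1% formaldehyde and proximity-ligated with BsaI/T4 ligase at 37 °C for 1 h. PCR amplification and Illumina NextSeq500 sequencing came last. Binding signal is each hexamer's read frequency for a factor divided by its frequency for the tag-only sample.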
# [2] = biological target: T2, ELK1 (Homo sapiens, UniProt P19419 1-428); settings: protein: recombinant; tags: N-terminal GST; dsDNA, one strand shown
# T2 sequence: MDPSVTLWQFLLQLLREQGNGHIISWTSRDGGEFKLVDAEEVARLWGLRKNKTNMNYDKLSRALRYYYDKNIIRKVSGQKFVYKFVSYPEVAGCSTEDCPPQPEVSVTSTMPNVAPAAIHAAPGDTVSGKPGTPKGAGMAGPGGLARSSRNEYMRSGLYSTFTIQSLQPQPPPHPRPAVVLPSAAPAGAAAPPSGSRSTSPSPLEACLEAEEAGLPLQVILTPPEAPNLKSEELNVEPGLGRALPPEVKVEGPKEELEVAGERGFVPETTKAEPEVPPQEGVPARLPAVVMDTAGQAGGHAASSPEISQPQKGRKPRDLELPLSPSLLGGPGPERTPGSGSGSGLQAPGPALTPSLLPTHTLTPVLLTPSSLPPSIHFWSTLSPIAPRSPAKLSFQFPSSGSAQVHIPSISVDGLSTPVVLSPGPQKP
# In short: as §1
# [3] = biological target: T3, GABPA (Homo sapiens, UniProt Q06546 1-454); settings: protein: recombinant; tags: N-terminal GST; dsDNA, one strand shown
# T3 sequence: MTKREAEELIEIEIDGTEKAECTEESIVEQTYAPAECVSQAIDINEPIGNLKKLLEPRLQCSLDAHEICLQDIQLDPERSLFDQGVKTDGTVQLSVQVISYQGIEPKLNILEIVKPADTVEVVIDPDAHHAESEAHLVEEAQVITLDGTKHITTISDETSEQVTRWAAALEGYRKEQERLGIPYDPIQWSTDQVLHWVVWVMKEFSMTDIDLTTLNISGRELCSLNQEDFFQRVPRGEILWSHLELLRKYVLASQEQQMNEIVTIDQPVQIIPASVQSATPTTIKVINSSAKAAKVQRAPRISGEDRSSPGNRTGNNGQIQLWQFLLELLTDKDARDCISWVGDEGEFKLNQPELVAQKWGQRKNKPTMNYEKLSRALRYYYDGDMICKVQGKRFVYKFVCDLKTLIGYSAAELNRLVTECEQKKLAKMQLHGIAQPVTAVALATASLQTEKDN
# In short: as §1
# [4] = biological target: T4, ERG (Homo sapiens, UniProt P11308 1-479); settings: protein: recombinant; tags: N-terminal GST; dsDNA, one strand shown
# T4 sequence: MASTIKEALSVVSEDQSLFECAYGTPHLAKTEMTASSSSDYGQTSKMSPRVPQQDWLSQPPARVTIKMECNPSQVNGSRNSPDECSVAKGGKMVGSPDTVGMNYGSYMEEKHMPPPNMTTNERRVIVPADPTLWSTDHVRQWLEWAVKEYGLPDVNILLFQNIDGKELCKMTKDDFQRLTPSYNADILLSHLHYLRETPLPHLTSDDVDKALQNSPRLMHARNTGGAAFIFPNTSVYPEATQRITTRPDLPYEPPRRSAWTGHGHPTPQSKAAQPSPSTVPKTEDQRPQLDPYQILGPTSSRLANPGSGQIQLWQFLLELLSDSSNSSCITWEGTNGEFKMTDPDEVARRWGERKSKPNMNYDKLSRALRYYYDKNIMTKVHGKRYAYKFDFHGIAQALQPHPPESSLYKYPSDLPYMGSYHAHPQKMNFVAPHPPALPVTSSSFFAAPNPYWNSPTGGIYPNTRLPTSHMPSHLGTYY
# In short: as §1
# [5] = biological target: ELF1 (Homo sapiens, UniProt P32519 1-619); settings: protein: recombinant; tags: N-terminal GST; dsDNA, one strand shown
# Chain of ELF1 (P32519 whole entry): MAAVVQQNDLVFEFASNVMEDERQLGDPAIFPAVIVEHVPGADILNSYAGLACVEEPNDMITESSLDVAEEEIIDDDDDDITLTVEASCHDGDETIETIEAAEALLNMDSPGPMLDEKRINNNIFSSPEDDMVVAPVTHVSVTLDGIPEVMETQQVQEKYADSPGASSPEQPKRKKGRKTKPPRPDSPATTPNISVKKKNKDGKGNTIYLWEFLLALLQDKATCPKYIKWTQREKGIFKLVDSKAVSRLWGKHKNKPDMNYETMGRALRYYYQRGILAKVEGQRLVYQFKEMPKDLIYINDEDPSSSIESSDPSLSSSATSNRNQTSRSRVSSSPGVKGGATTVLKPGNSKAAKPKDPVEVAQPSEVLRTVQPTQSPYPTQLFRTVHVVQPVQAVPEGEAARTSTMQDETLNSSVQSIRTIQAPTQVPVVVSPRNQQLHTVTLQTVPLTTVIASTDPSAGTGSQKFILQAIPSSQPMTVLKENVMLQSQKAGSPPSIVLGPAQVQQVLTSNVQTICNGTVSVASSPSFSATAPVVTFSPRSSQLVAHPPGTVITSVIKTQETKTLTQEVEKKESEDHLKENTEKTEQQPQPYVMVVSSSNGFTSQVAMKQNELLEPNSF
# In short: as §1
# [6] = biological target: T5, EHF (Homo sapiens, UniProt Q9NZC4 1-300); settings: protein: recombinant; tags: N-terminal GST; dsDNA, one strand shown
# T5 sequence: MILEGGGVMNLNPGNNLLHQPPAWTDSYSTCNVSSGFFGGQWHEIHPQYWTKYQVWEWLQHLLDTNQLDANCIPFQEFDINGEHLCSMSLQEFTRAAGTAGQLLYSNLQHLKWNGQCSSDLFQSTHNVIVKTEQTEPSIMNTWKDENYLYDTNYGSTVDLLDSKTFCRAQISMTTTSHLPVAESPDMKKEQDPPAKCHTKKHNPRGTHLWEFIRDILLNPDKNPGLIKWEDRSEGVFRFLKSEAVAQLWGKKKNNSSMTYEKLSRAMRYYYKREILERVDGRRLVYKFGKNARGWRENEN
# In short: as §1
# [7] = biological target: SPI1 (Homo sapiens, UniProt P17947 1-270); settings: protein: recombinant; tags: N-terminal GST; dsDNA, one strand shown
# In short: as §1
# [8] = biological target: SPIB (Homo sapiens, UniProt Q01892 1-262); settings: protein: recombinant; tags: N-terminal GST; dsDNA, one strand shown
# Chain of SPIB (Q01892 whole entry): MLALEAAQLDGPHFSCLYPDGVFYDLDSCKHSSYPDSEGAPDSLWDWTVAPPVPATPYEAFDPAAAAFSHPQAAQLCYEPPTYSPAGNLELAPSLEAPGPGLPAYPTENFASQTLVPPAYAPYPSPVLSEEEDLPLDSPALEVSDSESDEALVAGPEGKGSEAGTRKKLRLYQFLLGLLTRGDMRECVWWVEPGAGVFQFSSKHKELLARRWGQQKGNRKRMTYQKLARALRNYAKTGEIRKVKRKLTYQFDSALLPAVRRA
# In short: as §1
# [9] = biological target: T6, ELK3 (Homo sapiens, UniProt P41970 1-407); settings: protein: recombinant; tags: N-terminal GST; dsDNA, one strand shown
# T6 sequence: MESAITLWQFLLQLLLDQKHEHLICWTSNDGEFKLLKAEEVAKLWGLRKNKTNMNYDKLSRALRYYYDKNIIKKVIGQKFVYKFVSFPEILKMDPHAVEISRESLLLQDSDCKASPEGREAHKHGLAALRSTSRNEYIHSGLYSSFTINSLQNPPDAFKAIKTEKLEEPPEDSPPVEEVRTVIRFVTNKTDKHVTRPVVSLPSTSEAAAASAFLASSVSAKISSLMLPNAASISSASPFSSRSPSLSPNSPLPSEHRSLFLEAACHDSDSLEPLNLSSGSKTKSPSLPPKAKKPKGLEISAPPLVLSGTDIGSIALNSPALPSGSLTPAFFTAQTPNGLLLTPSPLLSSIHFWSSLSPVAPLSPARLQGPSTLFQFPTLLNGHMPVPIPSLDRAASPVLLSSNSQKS
# In short: as §1
# [10] = biological target: T7, FEV (Homo sapiens, UniProt Q99581 1-238); settings: protein: recombinant; tags: N-terminal GST; dsDNA, one strand shown
# T7 sequence: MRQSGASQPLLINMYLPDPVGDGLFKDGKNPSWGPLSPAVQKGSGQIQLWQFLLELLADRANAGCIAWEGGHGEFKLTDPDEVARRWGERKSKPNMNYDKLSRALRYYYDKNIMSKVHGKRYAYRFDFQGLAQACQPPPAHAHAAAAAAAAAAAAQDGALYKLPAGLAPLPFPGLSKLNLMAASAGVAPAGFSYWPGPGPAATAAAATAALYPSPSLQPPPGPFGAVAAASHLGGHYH
# In short: as §1
# [11] = biological target: ETV5 (Homo sapiens, UniProt P41161 1-510); settings: protein: recombinant; tags: N-terminal GST; dsDNA, one strand shown
# Chain of ETV5 (P41161 whole entry): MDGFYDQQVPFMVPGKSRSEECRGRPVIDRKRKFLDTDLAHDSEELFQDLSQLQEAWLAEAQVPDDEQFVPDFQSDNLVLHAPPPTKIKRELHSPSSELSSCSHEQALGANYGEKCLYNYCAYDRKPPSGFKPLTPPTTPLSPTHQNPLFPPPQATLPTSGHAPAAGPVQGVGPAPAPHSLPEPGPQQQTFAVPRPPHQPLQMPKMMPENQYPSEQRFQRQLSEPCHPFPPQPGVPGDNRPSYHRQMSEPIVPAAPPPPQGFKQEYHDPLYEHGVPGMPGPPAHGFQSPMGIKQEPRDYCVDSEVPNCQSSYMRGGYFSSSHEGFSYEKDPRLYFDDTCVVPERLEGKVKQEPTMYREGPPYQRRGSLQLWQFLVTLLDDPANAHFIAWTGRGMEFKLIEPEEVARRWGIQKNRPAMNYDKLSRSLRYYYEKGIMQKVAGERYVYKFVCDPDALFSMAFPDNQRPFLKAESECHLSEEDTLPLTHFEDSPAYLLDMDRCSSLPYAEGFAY
# In short: as §1
# [12] = biological target: HSF1 (Homo sapiens, UniProt Q00613 1-529); settings: protein: recombinant; tags: N-terminal GST; chain copies: 3; dsDNA, one strand shown
# Chain of HSF1 (Q00613 whole entry): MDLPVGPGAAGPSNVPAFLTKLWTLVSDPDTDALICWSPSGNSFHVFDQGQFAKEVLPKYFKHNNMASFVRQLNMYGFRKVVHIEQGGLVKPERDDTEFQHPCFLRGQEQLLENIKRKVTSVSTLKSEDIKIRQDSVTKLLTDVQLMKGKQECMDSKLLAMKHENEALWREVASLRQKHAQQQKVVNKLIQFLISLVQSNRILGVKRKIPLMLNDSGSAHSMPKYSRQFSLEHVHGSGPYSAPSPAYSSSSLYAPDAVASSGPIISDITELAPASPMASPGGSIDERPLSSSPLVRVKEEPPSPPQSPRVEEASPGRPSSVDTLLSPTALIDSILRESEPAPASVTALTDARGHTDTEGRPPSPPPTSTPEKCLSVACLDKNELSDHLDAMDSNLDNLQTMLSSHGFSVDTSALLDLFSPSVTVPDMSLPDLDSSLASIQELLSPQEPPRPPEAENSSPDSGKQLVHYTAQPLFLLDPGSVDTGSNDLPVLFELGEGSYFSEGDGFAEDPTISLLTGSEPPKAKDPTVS
# In short: as §1
# [13] = biological target: T8, SPIC (Homo sapiens, UniProt Q8N5J4 1-248); settings: protein: recombinant; tags: N-terminal GST; dsDNA, one strand shown
# T8 sequence: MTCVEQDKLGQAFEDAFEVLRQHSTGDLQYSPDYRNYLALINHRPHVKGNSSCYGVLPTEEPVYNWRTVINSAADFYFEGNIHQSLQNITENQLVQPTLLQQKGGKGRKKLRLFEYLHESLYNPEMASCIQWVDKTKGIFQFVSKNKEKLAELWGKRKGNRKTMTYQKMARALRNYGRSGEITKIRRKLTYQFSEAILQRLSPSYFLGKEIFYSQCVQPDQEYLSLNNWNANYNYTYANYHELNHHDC
# In short: as §1
# [14] = biological target: ELF4 (Homo sapiens, UniProt Q99607 1-663); settings: protein: recombinant; tags: N-terminal GST; dsDNA, one strand shown
# Chain of ELF4 (Q99607 whole entry): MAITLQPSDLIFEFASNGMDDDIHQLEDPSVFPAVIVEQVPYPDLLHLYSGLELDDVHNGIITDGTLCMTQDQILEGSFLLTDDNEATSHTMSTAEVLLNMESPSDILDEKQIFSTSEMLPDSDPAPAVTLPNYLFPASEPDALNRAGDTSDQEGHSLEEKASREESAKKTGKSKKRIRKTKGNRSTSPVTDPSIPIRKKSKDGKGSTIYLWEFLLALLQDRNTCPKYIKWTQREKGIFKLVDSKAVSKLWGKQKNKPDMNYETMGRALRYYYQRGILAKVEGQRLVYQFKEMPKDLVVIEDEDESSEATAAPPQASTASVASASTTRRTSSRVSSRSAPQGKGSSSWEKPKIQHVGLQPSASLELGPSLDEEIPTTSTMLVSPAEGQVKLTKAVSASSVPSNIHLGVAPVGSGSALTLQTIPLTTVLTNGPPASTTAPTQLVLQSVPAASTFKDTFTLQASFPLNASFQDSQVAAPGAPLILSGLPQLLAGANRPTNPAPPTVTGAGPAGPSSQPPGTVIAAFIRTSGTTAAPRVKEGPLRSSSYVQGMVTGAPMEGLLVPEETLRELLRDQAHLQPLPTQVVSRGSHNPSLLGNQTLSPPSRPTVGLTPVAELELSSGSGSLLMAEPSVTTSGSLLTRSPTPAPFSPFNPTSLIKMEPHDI
# In short: as §1
# [15] = biological target: T9, ELK4 (Homo sapiens, UniProt P28324-2 1-405); settings: protein: recombinant; tags: N-terminal GST; dsDNA, one strand shown
# T9 sequence: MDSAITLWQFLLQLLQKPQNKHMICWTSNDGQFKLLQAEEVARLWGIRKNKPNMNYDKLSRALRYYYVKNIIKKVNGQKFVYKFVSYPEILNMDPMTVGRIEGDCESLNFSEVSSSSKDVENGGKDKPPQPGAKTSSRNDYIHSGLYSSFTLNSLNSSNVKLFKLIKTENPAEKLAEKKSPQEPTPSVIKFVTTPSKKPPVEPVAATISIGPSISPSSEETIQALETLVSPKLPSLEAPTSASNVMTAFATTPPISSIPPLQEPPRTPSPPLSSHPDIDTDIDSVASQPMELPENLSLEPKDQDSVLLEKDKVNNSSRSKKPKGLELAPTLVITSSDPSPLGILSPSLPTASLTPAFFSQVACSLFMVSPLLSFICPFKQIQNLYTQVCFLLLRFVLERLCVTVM
# In short: as §1
# [16] = biological target: T10, ETV2 (Homo sapiens, UniProt O00321 1-342); settings: protein: recombinant; tags: N-terminal GST; dsDNA, one strand shown
# T10 sequence: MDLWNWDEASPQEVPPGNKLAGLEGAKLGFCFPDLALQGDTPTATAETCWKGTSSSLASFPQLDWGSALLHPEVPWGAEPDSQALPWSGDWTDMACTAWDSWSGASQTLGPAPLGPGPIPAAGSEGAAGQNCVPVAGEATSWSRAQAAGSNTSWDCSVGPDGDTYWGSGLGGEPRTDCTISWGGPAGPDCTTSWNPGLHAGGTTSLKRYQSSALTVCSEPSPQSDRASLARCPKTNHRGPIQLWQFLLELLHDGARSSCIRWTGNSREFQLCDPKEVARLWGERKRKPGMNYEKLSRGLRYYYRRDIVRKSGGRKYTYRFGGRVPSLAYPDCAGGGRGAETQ
# In short: as §1
# [17] = biological target: T11, ELF3 (Homo sapiens, UniProt P78545 1-371); settings: protein: recombinant; tags: N-terminal GST; dsDNA, one strand shown
# T11 sequence: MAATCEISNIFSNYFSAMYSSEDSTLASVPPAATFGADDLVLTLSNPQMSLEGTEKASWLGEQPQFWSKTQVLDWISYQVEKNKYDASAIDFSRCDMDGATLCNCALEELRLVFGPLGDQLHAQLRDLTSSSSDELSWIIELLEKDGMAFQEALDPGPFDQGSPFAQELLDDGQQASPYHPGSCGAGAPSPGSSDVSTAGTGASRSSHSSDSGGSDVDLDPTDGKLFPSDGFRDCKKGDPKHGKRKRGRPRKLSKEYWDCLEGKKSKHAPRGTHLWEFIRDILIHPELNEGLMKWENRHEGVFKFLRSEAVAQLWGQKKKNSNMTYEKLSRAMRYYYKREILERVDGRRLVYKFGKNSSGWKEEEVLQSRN
# In short: as §1
# [18] = biological target: CRX (Homo sapiens, UniProt O43186 1-299); settings: protein: recombinant; tags: N-terminal GST; dsDNA, one strand shown
# Chain of CRX (O43186 whole entry): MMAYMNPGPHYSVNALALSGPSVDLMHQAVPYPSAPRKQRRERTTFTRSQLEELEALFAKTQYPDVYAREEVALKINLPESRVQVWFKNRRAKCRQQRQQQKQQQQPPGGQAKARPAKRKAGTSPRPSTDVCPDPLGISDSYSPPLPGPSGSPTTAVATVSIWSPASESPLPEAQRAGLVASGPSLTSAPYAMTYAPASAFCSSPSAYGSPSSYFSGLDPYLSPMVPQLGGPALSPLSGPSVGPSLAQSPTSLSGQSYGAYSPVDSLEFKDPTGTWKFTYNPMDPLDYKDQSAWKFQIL
# In short: as §1
# [19] = biological target: ETV1 (Homo sapiens, UniProt P50549 1-477); settings: protein: recombinant; tags: N-terminal GST; dsDNA, one strand shown
# Chain of ETV1 (P50549 whole entry): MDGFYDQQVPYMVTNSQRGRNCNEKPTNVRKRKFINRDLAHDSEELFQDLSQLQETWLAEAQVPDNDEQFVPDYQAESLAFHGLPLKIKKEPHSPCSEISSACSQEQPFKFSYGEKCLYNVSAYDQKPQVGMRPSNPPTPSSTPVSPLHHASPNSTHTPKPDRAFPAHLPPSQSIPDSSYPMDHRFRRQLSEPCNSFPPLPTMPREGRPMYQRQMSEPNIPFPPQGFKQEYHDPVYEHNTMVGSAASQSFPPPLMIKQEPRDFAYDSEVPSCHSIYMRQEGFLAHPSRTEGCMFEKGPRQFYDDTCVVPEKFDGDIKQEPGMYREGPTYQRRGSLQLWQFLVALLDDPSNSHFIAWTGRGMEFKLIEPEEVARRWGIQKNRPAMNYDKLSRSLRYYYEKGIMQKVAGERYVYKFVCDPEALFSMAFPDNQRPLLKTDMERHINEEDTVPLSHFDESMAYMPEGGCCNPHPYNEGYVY
# In short: as §1
sequence,measurement,setting,value
GACATT,binding signal,[1],"1.16 fold enrichment (6-mer frequency, TF over GST control)"
same,binding signal,[2],"1.17 fold enrichment (6-mer frequency, TF over GST control)"
same,binding signal,[3],"1.12 fold enrichment (6-mer frequency, TF over GST control)"
same,binding signal,[4],"1.15 fold enrichment (6-mer frequency, TF over GST control)"
same,binding signal,[5],"1.16 fold enrichment (6-mer frequency, TF over GST control)"
same,binding signal,[6],"1.11 fold enrichment (6-mer frequency, TF over GST control)"
same,binding signal,[7],"1.13 fold enrichment (6-mer frequency, TF over GST control)"
same,binding signal,[8],"1.16 fold enrichment (6-mer frequency, TF over GST control)"
same,binding signal,[9],"1.02 fold enrichment (6-mer frequency, TF over GST control)"
same,binding signal,[10],"1.13 fold enrichment (6-mer frequency, TF over GST control)"
same,binding signal,[11],"1.17 fold enrichment (6-mer frequency, TF over GST control)"
same,binding signal,[12],"1.09 fold enrichment (6-mer frequency, TF over GST control)"
same,binding signal,[13],"1.12 fold enrichment (6-mer frequency, TF over GST control)"
same,binding signal,[14],"1.14 fold enrichment (6-mer frequency, TF over GST control)"
same,binding signal,[15],"1.1 fold enrichment (6-mer frequency, TF over GST control)"
same,binding signal,[16],"1.13 fold enrichment (6-mer frequency, TF over GST control)"
same,binding signal,[17],"1.16 fold enrichment (6-mer frequency, TF over GST control)"
same,binding signal,[18],"1.01 fold enrichment (6-mer frequency, TF over GST control)"
same,binding signal,[19],"1.26 fold enrichment (6-mer frequency, TF over GST control)"
